The results in this text go back to PubChem BioAssay (NCATS).

The structures appear in SMILES notation. Inconclusive results are not listed. Active and inactive are the calls of the source. Unless noted, the call rests on the fitted dose curve; in most records, active means well fitted curve in the direction sought with a large enough effect; inconclusive means small, poorly fitted or top-dose-only effect, or another doubt; inactive means no such curve, though single readings can be large; an effect the other way counts as inactive or inconclusive.

Experiment [1] in a line: qHTS Assay for Lipid Storage Modulators (AID 1519; calls by dose curve; on activity change, negative = inhibition: on the % scale 0 is the no-effect control and ±100 the full control effect). To be noted: Drosophila S3 cells, BODIPY lipid droplet/cell ratio, laser cytometry, cells loaded with oleic acid; for activity change, negative = inhibition: at 25.7 µM (top of the series). The method in brief:
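Cells seeded at 5,000 per well were treated with compounds over a concentration series and loaded with oleic acid (400 uM, as added). Lipid droplet fluorescence (488 nm excitation, 500-530 nm channel) was read by laser-scanning cytometry and normalized to 20 uM Triacsin C.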
For orientation: In qHTS, concentration-response curves come from the screen itself.

Experiment [2] addresses ATP-dependent 6-phosphofructokinase (Trypanosoma brucei brucei) (UniProt O15648). Description: qHTS Assay to Find Inhibitors of T. brucei phosphofructokinase: hit validation (AID 492961). Further: on the % scale 0 is the no-effect control and ±100 the full control effect. Particulars: T. brucei PFK, ADP-Glo luminescence; series mostly up to 24.3 µM. The method in brief:
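Luminescence from ADP-Glo reports ADP generated as T. brucei PFK (1.25 nM) phosphorylates 0.5 mM fructose-6-phosphate using 0.1 mM ATP. Reactions ran 45 min at room temperature, pH 8.0.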

Experiment [3] has as its target Ubiquitin carboxyl-terminal hydrolase 1 (Homo sapiens) (UniProt O94782). Put plainly: Inhibitors of USP1/UAF1: Pilot qHTS (AID 504865). Further: nearly all actives have a fitted effect of over 35% in size. Further: potency means the concentration at half of the fitted maximal effect.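 On activity change, negative = inhibition: rhodamine fluorescence freed from ubiquitin-rhodamine substrate followed over time; top concentration of the series differs between compounds; on the % scale 0 is the no-effect control and ±100 the full control effect.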 To be noted: purified USP1/UAF1, Ub-rhodamine cleavage fluorescence; series mostly up to 114 µM. The method, boiled down:
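In 50mM HEPES pH 7.8 containing 0.5mM EDTA, 1mM TCEP, 0.1 mg/ml BSA and 0.01% Tween-20, 1nM USP1/UAF1 is exposed to compound for 15 min, then Ub-Rho (150nM final) is added and fluorescence is read over time.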

Experiment [4] concerns the target Luciferin 4-monooxygenase (Photinus pyralis) (UniProt P08659). Put plainly: Biochemical firefly luciferase enzyme assay for NPC (AID 624030).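 Further: purified P. pyralis luciferase at 10 nM with luciferin and ATP substrate; 0% = DMSO and -100% = full luciferase inhibition by PTC124 control; nearly all actives have a fitted effect of over 70% in size.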 Particulars: purified P. pyralis luciferase, luminescence, 5 min; series mostly up to 24.9 µM. The method in brief:
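Purified P. pyralis luciferase at 10 nM in 50 mM Tris Acetate (final), luminescence read within 5 minutes of enzyme addition to compounds. Activity normalised to PTC124 versus DMSO; concentration-response curves classed by r2, magnitude and activity.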

A short description of experiment [5]: qHTS profiling for inhibitors of Plasmodium falciparum proliferation (AID 504749). Further: potency means the concentration at half of the fitted maximal effect.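 On activity, negative = inhibition: 0% = DMSO vehicle and full inhibition = artemisinin control.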 On all read-outs here: nearly all actives have a fitted effect of over 60% in size. Particulars: P. falciparum in erythrocytes, SYBR Green DNA, 72 h; for activity, negative = inhibition: at 12.8 µM (top of the series). The method in brief: (§1)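 Readout was DNA-dye fluorescence from lysed cultures, ex 485/em 535 nm. Parasitized red cells had grown 72 h with compound; data scaled between 0.29 uM artemisinin and DMSO wells and corrected using vehicle-only plates.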

For the next experiment, the system named is 3D7. The experiment is described as above. Particulars: P. falciparum in erythrocytes, SYBR Green DNA, 72 h; series mostly up to 12.8 µM. The method, boiled down: as §1
The test system of a further experiment is CP237. The experiment is described as above. Particulars: P. falciparum in erythrocytes, SYBR Green DNA, 72 h; series mostly up to 12.8 µM. The method, boiled down:
as §1

The subject of the next experiment is PAD. The experiment is described as above. To be noted: P. falciparum in erythrocytes, SYBR Green DNA, 72 h; series mostly up to 12.8 µM. The method in brief:
as §1

In the next experiment the test system is CP268. Described as above. Particulars: P. falciparum in erythrocytes, SYBR Green DNA, 72 h; series mostly up to 12.8 µM. The method in brief: as §1
In the next experiment the test system is CP305. The experiment is described as above. To be noted: P. falciparum in erythrocytes, SYBR Green DNA, 72 h; series mostly up to 12.8 µM. The method, boiled down: as §1
For a further experiment, the system named is HB3. The description is as above. To be noted: P. falciparum in erythrocytes, SYBR Green DNA, 72 h; series mostly up to 12.8 µM. The method in brief: as §1
A further experiment deals with JCK. The description is as above. Particulars: P. falciparum in erythrocytes, SYBR Green DNA, 72 h; series mostly up to 12.8 µM. The method, boiled down:
as §1

A further experiment relates to PC49. The experiment is described as above. To be noted: P. falciparum in erythrocytes, SYBR Green DNA, 72 h; series mostly up to 12.8 µM. The method, boiled down: as §1
A further experiment has as its system C2A. Described as above. Particulars: P. falciparum in erythrocytes, SYBR Green DNA, 72 h; series mostly up to 12.8 µM. The method in brief:
as §1

For another experiment, the system named is CP201. The experiment is described as above. To be noted: P. falciparum in erythrocytes, SYBR Green DNA, 72 h; series mostly up to 12.8 µM. The method, boiled down: as §1
The next experiment has as its system CP211. The description is as above. To be noted: P. falciparum in erythrocytes, SYBR Green DNA, 72 h; series mostly up to 12.8 µM. The method in brief: as §1
The subject of the next experiment is CP252. The experiment is described as above. Particulars: P. falciparum in erythrocytes, SYBR Green DNA, 72 h; series mostly up to 12.8 µM. The method in brief: as §1
The next experiment relates to CP262. The experiment is described as above. Particulars: P. falciparum in erythrocytes, SYBR Green DNA, 72 h; series mostly up to 12.8 µM. The method, boiled down: as §1
Another experiment deals with CP315. Described as above. Particulars: P. falciparum in erythrocytes, SYBR Green DNA, 72 h; series mostly up to 12.8 µM. The method in brief: as §1
Another experiment concerns CP329. The description is as above. Particulars: P. falciparum in erythrocytes, SYBR Green DNA, 72 h; series mostly up to 12.8 µM. The method in brief: as §1
[6] abbreviates: measured here: cell count channel max response.
[7] abbreviates: measured here: lipid channel max response.

Chain of Ubiquitin carboxyl-terminal hydrolase 1 (Homo sapiens) (O94782 whole entry, looked up): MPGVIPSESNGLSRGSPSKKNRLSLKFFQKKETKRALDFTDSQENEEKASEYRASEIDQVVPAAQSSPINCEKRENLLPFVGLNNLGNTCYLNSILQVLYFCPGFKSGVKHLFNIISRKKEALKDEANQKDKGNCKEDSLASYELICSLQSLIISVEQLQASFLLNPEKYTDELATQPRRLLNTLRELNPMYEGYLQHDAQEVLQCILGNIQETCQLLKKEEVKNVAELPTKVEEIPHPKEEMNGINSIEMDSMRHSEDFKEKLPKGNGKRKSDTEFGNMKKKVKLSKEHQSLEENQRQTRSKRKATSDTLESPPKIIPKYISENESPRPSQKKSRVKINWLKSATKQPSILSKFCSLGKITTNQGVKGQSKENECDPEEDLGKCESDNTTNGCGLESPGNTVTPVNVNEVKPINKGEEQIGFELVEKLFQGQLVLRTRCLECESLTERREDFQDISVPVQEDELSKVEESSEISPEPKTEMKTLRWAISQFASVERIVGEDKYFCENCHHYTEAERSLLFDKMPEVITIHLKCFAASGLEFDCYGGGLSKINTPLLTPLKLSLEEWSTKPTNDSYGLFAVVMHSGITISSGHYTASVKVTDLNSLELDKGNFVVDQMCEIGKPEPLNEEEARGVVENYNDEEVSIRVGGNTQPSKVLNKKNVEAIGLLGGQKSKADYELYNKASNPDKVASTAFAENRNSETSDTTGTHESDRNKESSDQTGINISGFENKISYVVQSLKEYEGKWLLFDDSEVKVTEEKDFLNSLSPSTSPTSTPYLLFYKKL
Chain of ATP-dependent 6-phosphofructokinase (Trypanosoma brucei brucei) (O15648 whole entry, looked up): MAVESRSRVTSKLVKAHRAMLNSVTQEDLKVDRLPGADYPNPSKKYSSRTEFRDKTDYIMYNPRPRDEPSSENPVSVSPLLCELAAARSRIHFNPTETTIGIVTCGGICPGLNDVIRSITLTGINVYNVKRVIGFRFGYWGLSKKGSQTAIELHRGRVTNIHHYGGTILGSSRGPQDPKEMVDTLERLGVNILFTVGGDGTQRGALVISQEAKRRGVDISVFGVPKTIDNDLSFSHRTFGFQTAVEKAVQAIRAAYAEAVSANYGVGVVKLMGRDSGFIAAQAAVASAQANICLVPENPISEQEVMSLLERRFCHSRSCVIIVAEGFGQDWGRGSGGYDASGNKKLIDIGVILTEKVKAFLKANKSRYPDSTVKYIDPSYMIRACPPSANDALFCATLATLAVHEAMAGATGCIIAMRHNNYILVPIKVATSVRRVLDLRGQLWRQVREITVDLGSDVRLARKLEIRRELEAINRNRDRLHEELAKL
Chain of Luciferin 4-monooxygenase (Photinus pyralis) (P08659 whole entry, looked up): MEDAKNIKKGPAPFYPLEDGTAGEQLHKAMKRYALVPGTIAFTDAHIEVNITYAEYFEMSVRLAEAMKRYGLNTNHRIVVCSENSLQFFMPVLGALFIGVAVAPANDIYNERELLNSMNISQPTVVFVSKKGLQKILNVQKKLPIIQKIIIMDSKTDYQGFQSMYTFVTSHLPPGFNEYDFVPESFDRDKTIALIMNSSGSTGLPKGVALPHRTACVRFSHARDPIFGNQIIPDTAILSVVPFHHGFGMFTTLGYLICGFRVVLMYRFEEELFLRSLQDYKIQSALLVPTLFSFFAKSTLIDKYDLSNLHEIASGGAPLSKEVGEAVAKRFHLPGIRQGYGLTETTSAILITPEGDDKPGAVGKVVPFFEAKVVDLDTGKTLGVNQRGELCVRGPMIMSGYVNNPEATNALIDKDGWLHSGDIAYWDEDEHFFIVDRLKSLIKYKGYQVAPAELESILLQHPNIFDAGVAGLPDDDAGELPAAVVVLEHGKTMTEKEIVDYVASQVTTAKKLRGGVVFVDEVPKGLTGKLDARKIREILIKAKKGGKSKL

Turning to `CCOC(=O)Oc1c(OC)cc(C(=O)O[C@H]2C[C@H]3CN4CCc5c([nH]c6cc(OC)ccc56)[C@@H]4C[C@H]3[C@@H](C(=O)OC)[C@@H]2OC)cc1OC`, in [1], the activity change, negative = inhibition was -4.31% (inactive). Further, the max response in [1] (setting [6]) was -12.6%; in experiment [1] (setting [7]) it was -12.3%. Further, the call in experiment [2] was inactive. The Potency entry in experiment [3] and in [4] was “inactive” each time. Besides, the Potency in experiment [5] (parasite line A) is 4.47 µM (active); in the experiment on 3D7, 3.16 µM (active); with CP237, 3.16 µM (active); in the experiment with PAD it was 3.55 µM (active).

As for `O=C(O)[C@@H]1[C@@H]2C[C@H]3c4[nH]c5ccccc5c4CCN3C[C@@H]2CC[C@@H]1O`, in [1], the activity change, negative = inhibition is 0.95% (inactive). In addition, the max response in experiment [1] (setting [6]) is -6.3%; in experiment [1] (setting [7]), -6.11%. In addition, in experiment [2], the call was inactive. Moreover, the Potency in experiment [3] is 28.2 µM (active). Besides, the Potency result (in experiment [4]; with 3D7; in the experiment on CP268; in the experiment on CP305; in the experiment with HB3; in the experiment on JCK) was “inactive” each time. Also, the Potency entry in the experiment with PC49 was “inactive”.

With `C[C@H](CCC(=O)O)[C@H]1CC[C@@H]2[C@H]3[C@@H](CC[C@@]21C)[C@]1(C)CC[C@H](O)C[C@@H]1C[C@@H]3O`, the activity change, negative = inhibition in experiment [1] was 0.999% (inactive). The max response in [1] (setting [6]) was -6.52%; in experiment [1] (setting [7]), -4.97%. The Potency result in [3] is “inactive”.

In the case of `CC[N+]1(C)[C@@H]2CC[C@H]1CC(OC(=O)[C@H]1CC[C@@](C(=O)OC3C[C@H]4CC[C@@H](C3)[N+]4(C)CC)(c3ccccc3)c3ccccc31)C2` (stereo partly drawn), in experiment [1], the activity change, negative = inhibition was -4.59% (inactive). The max response in experiment [1] (setting [6]) was -11.7%; in [1] (setting [7]), -14.8%. The Potency entry in [3] was “inactive”.

Take `C[C@@]12C=CC(=O)C=C1CC[C@H]1[C@H]3CC[C@](O)(C(=O)CO)[C@]3(C)CC(=O)[C@@H]12`: the activity change, negative = inhibition in [1] is -0.593% (inactive). Further, the max response in [1] (setting [6]) is 0.532%; in experiment [1] (setting [7]), 0.96%.

`CCC(=O)OCC(=O)[C@@]1(OC(=O)CC)[C@H](C)C[C@@H]2[C@@H]3[C@H]([C@@H](O)C[C@@]21C)[C@]1(C)C=CC(=O)C=C1C[C@@H]3Cl`: in experiment [1], the activity change, negative = inhibition is -4.84% (inactive). For the same molecule, the max response in experiment [1] (setting [6]) was -9.62%; in experiment [1] (setting [7]), -12.3%. In addition, the molecule was classed as inactive in experiment [2]. For the same molecule, the Potency result (in [4]; in the experiment with C2A; in the experiment with CP201; in the experiment with CP211; with CP252; with CP262) was “inactive” in each case. The Potency result in the experiment on CP315 and in the experiment on CP329 was “inactive” throughout. The Potency with HB3 is 3.55 µM (active).

For the molecule `C[C@H](CCC(=O)O)[C@H]1CC[C@@H]2[C@@H]3[C@@H](O)C[C@H]4C[C@@H](O)CC[C@@]4(C)[C@H]3CC[C@@]21C`, the activity change, negative = inhibition in experiment [1] was -0.554% (inactive). Moreover, the max response in [1] (setting [6]) is -2.48%; in experiment [1] (setting [7]) it was -0.386%. In addition, the outcome in [2] was inactive. Also, the Potency result (in experiment [3]; in experiment [4]; in the experiment with 3D7; in the experiment on C2A; in the experiment with CP201; in the experiment with CP211) was “inactive” each time. For the same molecule, the Potency entry in the experiment on CP237, in the experiment with CP252, in the experiment on CP262, with CP268, in the experiment on CP305 and in the experiment on CP315 was “inactive” throughout. Further, the Potency result with CP329, in the experiment on HB3, in the experiment on JCK, with PAD and in the experiment with PC49 was “inactive” in each case.

Take `Cc1ccsc1/C=C\C1=NCCCN1C`: the activity change, negative = inhibition in experiment [1] was -1.64% (inactive). For the same molecule, the max response in [1] (setting [6]) was -9.18%; in [1] (setting [7]) it was -10.2%. In addition, the result in [2] was inactive. In addition, the Potency result (in [4]; in the experiment with 3D7; with C2A; in the experiment with CP201; in the experiment on CP211; with CP237) was “inactive” each time. Further, the Potency result in the experiment on CP252, in the experiment on CP262, in the experiment on CP268, in the experiment on CP305, in the experiment on CP315 and with CP329 was “inactive” throughout. Moreover, the Potency result in the experiment on HB3, in the experiment on JCK, in the experiment with PAD and in the experiment with PC49 was “inactive” each time. The figures for the activity, negative = inhibition in experiment [5] (parasite line A) and in experiment [5] (parasite line B) were 10.5% (inactive) and 9.61% (inactive), respectively.

For the molecule `C=C(C)[C@H]1CC[C@]2(CO)CC[C@]3(C)[C@@H](CC[C@H]4[C@@]5(C)CC[C@@H](O)C(C)(C)[C@@H]5CC[C@@]43C)[C@H]12`, in experiment [1], the activity change, negative = inhibition is -10.7% (inactive). Moreover, the max response in experiment [1] (setting [6]) was -12.9%; in [1] (setting [7]), -22.1%. Moreover, the Potency result in experiment [3] is “inactive”.
